High-throughput results: PubChem, The Scripps Research Institute Molecular Screening Center
Many of the other results were omitted from the sample, so hits are more common in it than they were.
TbREL1 primary = TbREL1 inhibition, primary screen | P86926 | TbREL1 RNA ligation, FRET fluorescence | inhibition, % at 9.66 µM | 89,000 compounds, 0.49% hits | AID 1117264;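 active = inhibition above the mean inhibition across all screened compounds plus 3 SD, cut at about 11% in these data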
Target sequence (P86926 whole entry, looked up): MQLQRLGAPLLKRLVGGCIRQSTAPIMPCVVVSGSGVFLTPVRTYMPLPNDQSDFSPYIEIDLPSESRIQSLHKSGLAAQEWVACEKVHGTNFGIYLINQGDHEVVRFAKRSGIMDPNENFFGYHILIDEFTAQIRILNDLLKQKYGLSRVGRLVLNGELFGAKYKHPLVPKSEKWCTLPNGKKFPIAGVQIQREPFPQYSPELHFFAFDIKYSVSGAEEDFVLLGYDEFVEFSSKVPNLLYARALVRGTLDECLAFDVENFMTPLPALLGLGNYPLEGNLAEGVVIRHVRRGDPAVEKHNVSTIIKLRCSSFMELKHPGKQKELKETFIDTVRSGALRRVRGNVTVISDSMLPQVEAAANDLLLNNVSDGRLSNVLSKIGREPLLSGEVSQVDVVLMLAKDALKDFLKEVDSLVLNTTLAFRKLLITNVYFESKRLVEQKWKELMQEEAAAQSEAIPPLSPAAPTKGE
TbREL1 confirm = TbREL1 inhibition, confirmation; inhibition, % at 9.66 µM; TbREL1 RNA ligation, FRET fluorescence; 390 compounds, 37% hits; shares compounds with TbREL1 primary;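 active = mean inhibition across replicates above a set limit taken from the earlier primary screen, cut at about 11% in these data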
Hits are given with their value; n = inactive.

SMILES | TbREL1 primary | others
Cc1cc(C)n(CCC(=O)N/N=C/c2ccc(Cl)c([N+](=O)[O-])c2)n1 | n
C[C@@H]1CN=C2N(CCNC(=O)CCC3CCCCC3)[C@H](Cc3ccc(O)cc3)CN21 | n
Cc1cc(C)c(OCCCNCc2ccccc2)c(Br)c1 | 15 | TbREL1 confirm=15
COC(=O)c1cnn(-c2ccc(Cl)cc2)c1/C=N/NC(=S)Nc1ccccc1 | n
CCCCCN(C(=O)CCc1cn(CCCCC)c2ccccc12)c1ccc(Oc2cccnc2)cc1 | n
COC(=O)CSc1nnc(-c2cccs2)o1 | n
COC(=O)C1CCCN(C(=O)C2CCN(S(=O)(=O)c3ccccc3[N+](=O)[O-])CC2)C1 (stereo unspecified) | n
CN(Cc1ccco1)S(=O)(=O)c1ccc2c(c1)CCN2C(=O)CC(C)(C)C | n
O=C(c1ccccc1)c1ccc(N2CCOCC2)cc1 | n
Cc1cc(C)n(CC(=O)N/N=C/c2ccc([N+](=O)[O-])s2)n1 | n
Cc1ccc(N2C(=O)c3ccc(N)cc3C2=O)cc1C | n
CC(=O)NCCOc1cccc2ccccc12 | n
Cc1onc(-c2c(F)cccc2Cl)c1C(=O)Nc1cc(S(=O)(=O)N2CCCCC2)ccc1O | 22 | TbREL1 confirm=n
C#CCOCCOCCOCCNc1nc(N2CCN(C(=O)[C@H](CCCCN)n3cc(CN)nn3)CC2)nc(N2CCN(C(=O)[C@H](CCC(=O)O)n3cc([C@@H](N)CCCCN)nn3)CC2)n1 | n
O=C(NC1CCCCN(Cc2ccc(Cl)cc2)C1=O)c1ccc(COc2ccccc2)cc1 (stereo unspecified) | 12 | TbREL1 confirm=n
COc1ccc(C[C@H]2CN3C(=NC[C@@H]3Cc3ccccc3)N2CCNC(=O)CCC2CCCCC2)cc1 | 21 | TbREL1 confirm=18
Nc1ccc(S(=O)(=O)O)cn1 | n
c1ccc(C[C@H]2CNCCN2CCCCC2CCCCC2)cc1 | n
CCN(CC)CCCNC(=O)C1(N[C@@H](Cc2c[nH]c3ccccc23)C(=O)NCC(OC)OC)CCCCC1 | n
CCN(C)C(=O)CNc1nnnn1-c1ccccc1 | n
CN1CCN(C2CCN(Cc3ccc(O)c4ncccc34)CC2)CC1 | 16.6 | TbREL1 confirm=n
O=C1c2ccccc2C(=O)N1CCOc1ccccc1 | n
C#CCN1C(=O)[C@]2(OCCC=C[C@H]2C)c2ccccc21 | n
CC1=C(C(=O)N(C)C)CC(CC(=O)NCCCN(C)C)C(=O)N1Cc1ccc(F)cc1 (stereo unspecified) | n
Cc1ccccc1Cn1cc(COC(=O)N2CCOCC2)nn1 | n
SMILES | TbREL1 primary | others
CN(C)CC(c1ccc(O)cc1)C1(O)CCCCC1 (stereo unspecified) | n
COC(=O)[C@]12C[C@H](CC(=O)N3CCCC3)C(=O)N(CCc3ccc(OC)c(OC)c3)C1=C[C@H](C(C)C)O[C@@H]2C1CC1 | n
O=S(=O)(c1ccc(Cl)cc1)N1CCN(Cc2ccc(O)c3ncccc23)CC1 | n
Cc1onc(-c2ccccc2)c1C(=O)NC(C)C | n
CSc1ccccc1NC(=O)CN(C)C(C)C(=O)Nc1ccc(C#N)cc1 (stereo unspecified) | n
C#CCOCCOCCOCCNc1nc(N2CCN(C(=O)[C@H](Cc3ccc(O)cc3)n3cc([C@@H](N)CC(C)C)nn3)CC2)nc(N2CCN(C(=O)[C@H](Cc3cc4ccccc4[nH]3)n3cc([C@@H](N)CC(C)C)nn3)CC2)n1 | n
Cn1c(N=Nc2ccc(N3CCOCC3)cc2)[n+](C)c2ccccc21 | 22.7 | TbREL1 confirm=27.5
C#CCOCCOCCOCCNc1nc(N2CCN(C(=O)[C@H](CCC(=O)O)n3cc(C(N)Cc4ccc(O)cc4)nn3)CC2)nc(N2CCN(C(=O)[C@H](CCC(=O)O)n3cc(C(N)Cc4ccc(O)cc4)nn3)CC2)n1 (stereo partly specified) | n
CC(=O)N1CCCN(S(=O)(=O)c2ccc3c(c2)oc(=O)n3C)CC1 | n
NS(=O)(=O)c1ccc(NC(=O)/C=C/c2ccco2)cc1 | n
COC(=O)[C@]12C[C@H](CC(=O)N3CCN(C(=O)c4ccco4)CC3)C(=O)N(Cc3ccc(Cl)cc3Cl)C1=C[C@H](C(C)C)O[C@@H]2C1CC1 | n
CC(C)(C)Sc1ccc(N)nc1 | 39 | TbREL1 confirm=n
Nc1ccc2oc(=O)c3ccccc3c2c1 | n
Cc1ccc(C(=O)NN2C(=O)c3ccc(S(=O)(=O)c4ccc(C(=O)O)cc4)cc3C2=O)cc1 | n
CCn1c(=Nc2ccc(N3CCOCC3)cc2)ccc2ccccc21 | n
CN1CCN(C(=O)/C=C/c2cn(-c3ccccc3)nc2-c2ccc3c(c2)OCCO3)CC1 | n
O=C(O)c1ccc(S(=O)(=O)c2ccc3c(c2)C(=O)N(CC2CCCO2)C3=O)cc1 (stereo unspecified) | n
Cc1cc(Cl)c(OCCCNCc2ccccc2)c(Br)c1 | 12 | TbREL1 confirm=11
CCn1c(=O)n(CC(=O)N2CCCN(Cc3ccccc3)CC2)c(=O)c2ccccc21 | n
Nc1ccc2c(c1)C(=O)C(=O)c1ccccc1-2 | 61 | TbREL1 confirm=87
CCC[C@H]1[C@@H](NC(=O)Nc2ccc3c(c2)OCO3)CC[C@@]23CCCN2C(=O)CCC[C@@H]13 | n
Clc1ccc(OCCCNCc2ccccc2)c(Br)c1 | n
Cc1ccc(NC(=O)c2cccc(NC(=O)/C=C/c3ccco3)c2)cc1C | n
COC(=O)[C@]12C[C@H](CC(=O)N3CCN(C(=O)c4ccco4)CC3)C(=O)N(Cc3ccc(Cl)cc3Cl)C1=C[C@H](C(C)(C)C)O[C@@H]2C | n
Cc1onc(C(=O)N2CCN(C(c3ccc(Cl)cc3)c3ccc(Cl)cc3)CC2)c1[N+](=O)[O-] | n
SMILES | TbREL1 primary | others
S=c1[nH]nc(-c2n[nH]c3c2CCC3)n1N=Cc1ccc(OCc2ccccc2)cc1 | n
CCCn1c(CCC(=O)O)ccc1-c1ccccc1 | n
CSc1ccccc1NC(=O)CN(C)Cc1ccc(Br)cc1 | n
CN1C2=N[C@@H](c3ccc4c(c3)OCO4)CC(=O)N2/C(=C\c2ccccc2)[C@H]1c1ccccc1 | n
S=C(NCc1ccco1)NCc1ccco1 | 17 | TbREL1 confirm=n
COC(=O)c1cnn(-c2ccc(F)cc2F)c1/C=N/NC(=S)Nc1ccccc1 | n
Cc1ccc(O)c(NC(=O)c2cccc(S(=O)(=O)N3CCCCC3)c2)c1 | n
Cc1ccc(-c2nn(-c3ccccc3)cc2/C=C/C(=O)O)o1 | 11 | TbREL1 confirm=n
COc1ccc(/C=N/NC(=O)Cn2nc([N+](=O)[O-])cc2C)c(OC)c1OC | n
S=c1[nH]nc(-c2cc(-c3ccccc3)n[nH]2)n1N=Cc1cccc(OCc2ccccc2)c1 | n
CCOC(=O)C1(Cc2ccccc2)CCN(Cc2ccnc3ccccc23)CC1 | n
C#CCOCCOCCOCCNc1nc(N2CCN(C(=O)[C@H]([C@@H](C)CC)n3cc([C@@H](N)CO)nn3)CC2)nc(N2CCN(C(=O)[C@H](CCCCN)n3cc([C@@H](N)CO)nn3)CC2)n1 | n
Clc1ccc(OCCNCCc2ccccc2)cc1 | n
CCN(CC)C(=O)C1=C(C)N(Cc2ccccc2)C(=O)C(CC(=O)NCCCN(C)C)C1 (stereo unspecified) | n
Cc1cc(SCC(=O)N/N=C/c2ccc(O)c(O)c2O)c(C)cc1Br | n
Cc1onc(-c2ccccc2)c1C(=O)N(Cc1ccccn1)Cc1ccccn1 | 11 | TbREL1 confirm=n
O=C(c1cc2cc([N+](=O)[O-])ccc2s1)N1CCCCC1 | 11.9 | TbREL1 confirm=n
